In PubChem BioAssay:
Inconclusive results are not listed. Active and inactive are the calls of the source. Unless noted, cut-off not given; nearly all actives show AC50 up to about 26 µM.

How the values were obtained:
[1] = viability loss in pontine glioma line – cell-based, SU-DIPG-XVII, MIPE5.0, CellTiter-Glo, qHTS, dose response (AID 1347060); conditions: CellTiter-Glo ATP luminescence;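 on AC50: cells exposed to compound for 48 hours before viability readout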
[2] = viability loss in pontine glioma line – cell-based, SU-DIPG-XIII, MIPE5.0, CellTiter-Glo, qHTS, dose response (AID 1347064; cut-off not given, nearly all actives have AC50 up to about 23 µM;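 on AC50: cells exposed to compound for 48 hours before the viability read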); conditions: CellTiter-Glo ATP luminescence
[3] = viability loss in pontine glioma line – cell-based, SU-DIPG-XXV, MIPE5.0, CellTiter-Glo, qHTS, dose response (AID 1347065); conditions: CellTiter-Glo ATP luminescence;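 further: cells exposed to compound for 48 hours before ATP readout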
[4] = JHH-DIPG-1 glioma cell viability, MIPE5.0 library, CellTiter-Glo luminescence, qHTS (AID 1347067); conditions: JHH-DIPG-1 glioma viability, CellTiter-Glo ATP luminescence;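 further: cells exposed to compound for 48 hours before readout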
[5] = growth inhibition of DIPG cells – cell-based, MIPE5.0 library, qHTS (AID 1347068; cut-off not given, nearly all actives have IC50 up to about 30 µM;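 on IC50: cells exposed to compound for 48 hours before viability readout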); conditions: SU-DIPG-XXV viability

O=C(/C=C\n1cnc(-c2cc(C(F)(F)F)cc(C(F)(F)F)c2)n1)N1CC(F)(F)C1
active: AC50 [1] 1.18 µM | AC50 [2] 2.63 µM | AC50 [3] 13.2 µM | AC50 [4] 9.34 µM

CC1=C(c2ccc(O)cc2)[C@H](c2ccc(OCCN3CCCCC3)cc2)Oc2cc(O)ccc21
inactive: outcome [4]
active: AC50 [1] 20.9 µM | AC50 [2] 18.6 µM | AC50 [3] 16.6 µM

COc1nc(OCc2cccc(-c3ccccc3)c2C)ccc1CNCCNC(C)=O
active: AC50 [1] 7.42 µM | AC50 [2] 8.33 µM | AC50 [3] 9.34 µM | AC50 [4] 9.34 µM | IC50 [5] 14.8 µM

Nc1ccc(/C=C/C(=O)NCc2cc3cc(-c4ccc(C(=O)N5CCC(F)(F)CC5)cc4)cc(-c4ccc(F)cc4)c3o2)cn1
active: AC50 [1] 0.105 µM | AC50 [2] 0.372 µM | AC50 [3] 0.742 µM | AC50 [4] 0.525 µM

NS(=O)(=O)Oc1ccc2c3c(c(=O)oc2c1)CCCCC3
inactive: outcome [1] | outcome [2] | outcome [3] | outcome [4]

O=c1cc(N2CCOCC2)oc2c(-c3ccc4c(c3)OCCO4)csc12
active: AC50 [1] 5.25 µM | AC50 [2] 6.61 µM | AC50 [3] 8.33 µM | AC50 [4] 7.42 µM

Nc1nc2cc(-c3ccc4ncc(C(=O)N5CCOCC5)n4c3)ccc2o1
active: AC50 [1] 18.6 µM | AC50 [2] 14.8 µM | AC50 [3] 9.34 µM | AC50 [4] 10.5 µM

COc1cc(F)c(F)c(Nc2ccc(I)cc2F)c1NS(=O)(=O)C1(C[C@H](O)CO)CC1
active: AC50 [1] 0.417 µM | AC50 [2] 0.235 µM | AC50 [3] 0.59 µM | AC50 [4] 0.209 µM | IC50 [5] 2.63 µM

Cc1cc(C(=O)Nc2cc(Nc3ccc4c(/C=C/c5ccccn5)n[nH]c4c3)ccc2F)n(C)n1
active: AC50 [1] 8.33 µM | AC50 [2] 7.42 µM | AC50 [3] 3.72 µM | AC50 [4] 16.6 µM

COc1cc(OC)cc(N2CCN(C(=O)Nc3nc4cc(F)ccc4nc3OC)CC2)c1
active: AC50 [1] 0.833 µM | AC50 [2] 2.63 µM | AC50 [3] 1.48 µM | AC50 [4] 1.32 µM

Cc1ncsc1-c1ccc([C@H](C)NC(=O)[C@@H]2C[C@@H](O)CN2C(=O)[C@@H](NC(=O)COCCCOCCNC(=O)C[C@@H]2N=C(c3ccc(Cl)cc3)c3c(sc(C)c3C)-n3c(C)nnc32)C(C)(C)C)cc1
active: AC50 [1] 0.132 µM | AC50 [2] 0.209 µM | AC50 [3] 0.0742 µM | AC50 [4] 0.0525 µM | IC50 [5] 0.332 µM

CC(C)(O)CS(=O)(=O)Nc1ccc2c(c1)CCN(C(=O)COc1cccnc1)C2
active: AC50 [1] 0.263 µM | AC50 [2] 0.0372 µM | AC50 [3] 0.0833 µM | AC50 [4] 0.0468 µM

C=CCNC1=C2CC(C)CC(OC)C(O)C(C)/C=C(\C)C(OC(N)=O)C(OC)/C=C/C=C(\C)C(=O)NC(=CC1=O)C2=O (stereo not drawn)
active: AC50 [1] 0.59 µM | AC50 [2] 1.66 µM | AC50 [3] 4.68 µM | AC50 [4] 0.525 µM | IC50 [5] 3.72 µM

NC(=O)c1cccc2c(NC(CN3CCC3)c3ccc(Cl)c(C(F)(F)F)c3)ncnc12 (stereo not drawn)
active: AC50 [1] 11.8 µM | AC50 [2] 3.72 µM | AC50 [3] 2.95 µM | AC50 [4] 11.8 µM

CC(C)NC(=O)C1CCC(n2c(NC(=O)c3ccc(F)cc3)nc3ccc(CN4CCC(C(C)(C)O)CC4)cc32)CC1 (stereo not drawn)
active: AC50 [1] 9.1 µM | AC50 [2] 7.23 µM | AC50 [3] 6.45 µM
inactive: outcome [4]

CN1CCN(Cc2ccc(Nc3ncc(Cl)c(Nc4ccccc4S(=O)(=O)N(C)C)n3)cc2)CC1
active: AC50 [1] 0.191 µM | AC50 [2] 0.241 µM | AC50 [3] 0.135 µM | AC50 [4] 0.382 µM | IC50 [5] 0.382 µM

O=C(NOCCO)c1ccc2cncn2c1Nc1ccc(I)cc1F
active: AC50 [1] 0.148 µM | AC50 [2] 0.148 µM | AC50 [3] 0.332 µM | AC50 [4] 0.105 µM

CCCCCCCOc1ccc(CCC(N)(CO)CO)cc1C(F)(F)F
active: AC50 [1] 8.33 µM | AC50 [2] 8.33 µM | AC50 [3] 9.34 µM | AC50 [4] 8.33 µM

CCN(CC)CCNc1ccc(C)c2sc3ccccc3c(=O)c12
active: AC50 [1] 13.2 µM | AC50 [2] 20.9 µM | AC50 [3] 16.6 µM | AC50 [4] 18.6 µM

Cc1cc(-c2cc(OC(=O)c3ccccc3)ccc2Cl)cc2nnc(Nc3ccc(OCCN4CCCC4)cc3)nc12
active: AC50 [1] 5.12 µM | AC50 [2] 7.23 µM | AC50 [3] 5.12 µM | AC50 [4] 5.12 µM

COc1ccc2cc(OCC3(C(=O)O)CN(C(=O)c4ccc(F)cc4)C3)ccc2c1
inactive: outcome [1] | outcome [2] | outcome [3] | outcome [4] | outcome [5]

COc1ccc(S(=O)(=O)NCc2ccc(C(=O)NCCc3ccc(Cl)cn3)cc2)cc1
inactive: outcome [1] | outcome [2] | outcome [3] | outcome [4]

CCc1c(-c2ccccc2C)nc2c(C#N)c[nH]n2c1=O
inactive: outcome [1] | outcome [2] | outcome [3] | outcome [4] | outcome [5]

CN(Cc1ccc(/C=C/C(=O)NO)cc1)CC12CC3CC(CC(C3)C1)C2
active: AC50 [1] 0.833 µM | AC50 [2] 0.372 µM | AC50 [3] 0.263 µM | AC50 [4] 0.332 µM | IC50 [5] 2.95 µM

Cn1ncc(Cl)c1-c1cc(C(=O)N[C@H](CN)Cc2ccc(F)c(F)c2)sc1Cl
active: AC50 [1] 18.6 µM | AC50 [2] 2.35 µM | AC50 [3] 1.32 µM | AC50 [4] 16.6 µM | IC50 [5] 16.6 µM

COc1cc(C(=O)O)ccc1NC(=O)[C@@H]1N[C@@H](CC(C)(C)C)[C@](C#N)(c2ccc(Cl)cc2F)[C@H]1c1cccc(Cl)c1F
active: AC50 [1] 6.61 µM | AC50 [2] 14.8 µM | AC50 [3] 9.34 µM | AC50 [4] 11.8 µM
